Experimental data reported in PubChem BioAssay.
The source made the active and inactive calls.

Experiments:
[1] = molecular target: NADPH oxidase 5 (Homo sapiens) (UniProt Q96PH1); assay: compounds shifting NOX5 Amplex Red fluorescence – cell-based, HEK293-NOX5, NOX inhibitor project, primary screen (AID 1161); details: HEK293-NOX5, ionomycin, 45 min, higher = more signal
[2] = compound effects on lung adenocarcinoma cell viability – A549, calcein-AM fluorescence, 48 h, basal, profiling panel (AID 1162); details: higher = more signal; also: test concentration not given here
[3] = compound effects on differentiated 3T3-L1 adipocyte viability – cell-based, 3T3-L1 adipocytes, calcein-AM fluorescence, 48 h, basal, profiling panel (AID 1163); details: 3T3-L1 adipocytes viability, higher = more signal; also: test concentration not given here
[4] = compound effects on hepatocellular carcinoma cell viability – HepG2, calcein-AM fluorescence, 48 h, basal, profiling panel (AID 1164); details: higher = more signal; also: test concentration not given here
[5] = compound effects on multiple myeloma cell viability – MM1S, calcein-AM fluorescence, 48 h, basal, profiling panel (AID 1165); details: higher = more signal;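 also: viability of MM1S multiple myeloma cells under basal unstimulated conditions; test concentration not given here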
[6] = calcein-AM signal in unstimulated myeloma cells – cell-based, calcein-AM fluorescence, 48 h, PK04 Diversity Set, profiling panel (AID 1166); details: RPMI8226 myeloma viability, higher = more signal;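 also: cells grown under basal conditions without added stimulus; test concentration not given here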
[7] = JC-1 mitochondrial signal, unstimulated HepG2 cells – cell-based, JC-1 fluorescence, 24 h, 100 nL compound, profiling panel (AID 1167); details: HepG2 mitochondrial potential, higher = more signal; also: test concentration not given here
[8] = JC-1 mitochondrial signal, unstimulated adipocytes – cell-based, JC-1 fluorescence, 3T3-L1 adipocytes, 24 h, 100 nL compound, profiling panel (AID 1168); details: JC-1 mitochondrial fluorescence, higher = more signal, called active from +8 up or from −8 down; also: test concentration not given here
[9] = JC-1 mitochondrial signal, unstimulated myeloma cells – cell-based, JC-1 fluorescence, RPMI8226, 24 h, 100 nL compound, profiling panel (AID 1169); details: JC-1 mitochondrial potential fluorescence, higher = more signal; also: test concentration not given here
[10] = JC-1 mitochondrial signal, unstimulated MM1S myeloma – cell-based, JC-1 fluorescence, 24 h, 100 nL compound, profiling panel (AID 1170); details: MM1S mitochondrial potential, higher = more signal; also: test concentration not given here
[11] = resazurin metabolic signal in A549 cells – cell-based, resazurin fluorescence, 24 h, PK04 Diversity Set, profiling panel (AID 1171); details: A549 viability, higher = more signal, called active from +8 up or from −8 down; also: test concentration not given here
[12] = resazurin metabolic signal in HepG2 cells – cell-based, resazurin fluorescence, 24 h, PK04 Diversity Set, profiling panel (AID 1172); details: HepG2 viability, higher = more signal; also: test concentration not given here
[13] = budding yeast growth changes without added modifier – OD600, strain BY4716, 24 h, basal condition, primary screen (AID 1173); details: S. cerevisiae BY4716 growth, OD600, 24 h; higher = more signal, called active from +8 up or from −8 down
[14] = viability profiling in MM1S myeloma cells – cell-based, resazurin fluorescence, basal, 24 h, PK04 Diversity Set, profiling panel (AID 1174); details: higher = more signal, called active from +8 up or from −8 down; also: test concentration not given here
[15] = molecular target: Dihydroorotate dehydrogenase (quinone), mitochondrial (Plasmodium falciparum (isolate 3D7)) (UniProt Q08210); assay: inhibition of P. falciparum DHODH – biochemical, C-terminal His tag, absorbance 600 nm, primary screen (AID 1175); details: PfDHODH enzyme, DCIP absorbance 600 nm; higher = more signal, called active from +8 up or from −8 down;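 also: recombinant parasite enzyme with a five histidine tag at its C terminus; test concentration not given here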
Dihydroorotate dehydrogenase (quinone), mitochondrial (Plasmodium falciparum (isolate 3D7)), sequence (Q08210 whole entry, looked up): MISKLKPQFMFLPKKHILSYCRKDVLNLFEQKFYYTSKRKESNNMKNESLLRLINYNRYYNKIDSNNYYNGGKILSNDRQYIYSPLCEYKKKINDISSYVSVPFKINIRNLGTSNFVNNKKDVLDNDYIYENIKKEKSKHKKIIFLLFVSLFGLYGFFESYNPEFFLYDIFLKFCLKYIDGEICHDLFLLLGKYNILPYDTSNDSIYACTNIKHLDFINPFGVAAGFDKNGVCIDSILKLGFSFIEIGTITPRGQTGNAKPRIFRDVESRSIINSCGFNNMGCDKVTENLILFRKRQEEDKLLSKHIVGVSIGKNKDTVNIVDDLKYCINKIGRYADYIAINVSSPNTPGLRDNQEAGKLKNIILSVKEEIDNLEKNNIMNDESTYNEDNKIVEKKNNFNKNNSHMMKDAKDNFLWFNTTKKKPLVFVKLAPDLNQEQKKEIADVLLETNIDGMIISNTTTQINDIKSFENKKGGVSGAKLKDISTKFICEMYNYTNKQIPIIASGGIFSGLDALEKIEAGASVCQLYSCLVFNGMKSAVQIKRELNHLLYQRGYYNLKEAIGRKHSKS

[16] = growth modulation of vineyard yeast isolate – strain RM11-1a, OD600, basal, 24 h, primary screen (AID 1177);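 also: cultures grown under basal conditions with no added stressor; test concentration not given here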; details: S. cerevisiae RM11-1a growth, OD600, 24 h; higher = more signal, called active from +8 up or from −8 down
[17] = growth of efflux-deficient E. coli DRC39 – strain DRC39, OD650, 24 h, E. coli filamentation inducers, primary screen (AID 1178);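 also: growth measured as culture turbidity by optical density at 650 nm; test concentration not given here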; details: E. coli DRC39 acrAB, higher = more signal, called active from +8 up or from −8 down
[18] = growth of efflux-deficient E. coli DRC39 – strain DRC39, OD650, 48 h, E. coli filamentation inducers, primary screen (AID 1179);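 also: screen aims at cell division blockers that make cells filament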; details: E. coli DRC39 delta-acrAB growth, higher = more signal, called active from +8 up or from −8 down
[19] = viability profiling in RPMI8226 myeloma cells – cell-based, resazurin fluorescence, basal, 24 h, PK04 Diversity Set, profiling panel (AID 1180); details: higher = more signal;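 also: RPMI8826 multiple myeloma cell line at 5000 cells per well; test concentration not given here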
[20] = molecular target: E3 ubiquitin-protein ligase XIAP (Homo sapiens) (UniProt P98170); assay: small molecules binding XIAP protein – biophysical, small-molecule microarray, fluorescence 635 nm, primary screen (AID 1181); details: higher = more signal;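 also: score merges 667 nm emission and signal to noise over triplicate slides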
E3 ubiquitin-protein ligase XIAP (Homo sapiens), sequence (P98170 whole entry, looked up): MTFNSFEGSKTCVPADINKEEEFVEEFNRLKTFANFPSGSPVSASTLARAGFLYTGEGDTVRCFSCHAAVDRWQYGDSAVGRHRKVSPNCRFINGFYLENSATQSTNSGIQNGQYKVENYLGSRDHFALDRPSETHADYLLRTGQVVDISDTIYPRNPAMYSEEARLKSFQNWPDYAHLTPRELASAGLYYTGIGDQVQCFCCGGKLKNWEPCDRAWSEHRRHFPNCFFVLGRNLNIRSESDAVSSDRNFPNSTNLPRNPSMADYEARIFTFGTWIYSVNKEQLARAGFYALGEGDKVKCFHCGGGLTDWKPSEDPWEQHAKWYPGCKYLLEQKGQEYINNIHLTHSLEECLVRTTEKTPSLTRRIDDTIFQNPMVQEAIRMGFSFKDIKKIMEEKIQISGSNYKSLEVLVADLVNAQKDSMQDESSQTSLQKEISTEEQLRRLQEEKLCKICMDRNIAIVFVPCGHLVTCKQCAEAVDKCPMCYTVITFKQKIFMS

NADPH oxidase 5 (Homo sapiens), sequence (Q96PH1 whole entry, looked up): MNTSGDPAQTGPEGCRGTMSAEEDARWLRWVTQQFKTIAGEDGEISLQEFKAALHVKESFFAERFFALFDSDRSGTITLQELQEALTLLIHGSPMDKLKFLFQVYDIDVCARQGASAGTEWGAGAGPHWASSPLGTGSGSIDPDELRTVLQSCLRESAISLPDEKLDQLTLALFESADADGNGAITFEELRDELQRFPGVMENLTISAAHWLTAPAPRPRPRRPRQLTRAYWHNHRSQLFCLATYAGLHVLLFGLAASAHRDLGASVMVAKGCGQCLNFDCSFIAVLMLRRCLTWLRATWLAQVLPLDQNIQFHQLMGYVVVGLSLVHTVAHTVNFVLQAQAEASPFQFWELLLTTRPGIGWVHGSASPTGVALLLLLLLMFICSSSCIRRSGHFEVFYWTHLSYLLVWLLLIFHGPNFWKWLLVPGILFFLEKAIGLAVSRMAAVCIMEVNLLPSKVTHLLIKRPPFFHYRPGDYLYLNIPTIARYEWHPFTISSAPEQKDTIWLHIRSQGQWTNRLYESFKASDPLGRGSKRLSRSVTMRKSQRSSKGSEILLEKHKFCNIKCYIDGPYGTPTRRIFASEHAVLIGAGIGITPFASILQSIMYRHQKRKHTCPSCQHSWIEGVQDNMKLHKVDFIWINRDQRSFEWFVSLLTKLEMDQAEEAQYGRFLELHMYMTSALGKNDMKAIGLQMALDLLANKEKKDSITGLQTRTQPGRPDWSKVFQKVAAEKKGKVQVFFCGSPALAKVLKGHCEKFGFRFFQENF

## C=CCOC(=O)[C@H]1[C@@H]2C(=O)O[C@@H](c3ccccc3)[C@@H](c3ccccc3)N2[C@@H](c2ccc(OCCOC(=O)[C@H]3C[C@H]4C(=O)N5CCC[C@H]5C(=O)N4[C@H]3c3cccc(OCCO)c3)cc2)[C@]12C(=O)Nc1ccccc12
[1]
  z-score: 1.43
[2]
  z-score: 0.552
[3]
  z-score: 1.19
[4]
  z-score: -0.588
[5]
  z-score: -1.73
[6]
  z-score: 0.791
[7]
  z-score: -0.558
[8]
  z-score: 0.569 (inactive)
[9]
  z-score: -0.585
[10]
  z-score: -0.673
[11]
  z-score: 0.601 (inactive)
[12]
  z-score: 0.0928
[13]
  z-score: 0.22 (inactive)
[14]
  z-score: 1.26 (inactive)
[15]
  composite z-score: 0.493 (inactive)
[16]
  z-score: 1.16 (inactive)
[17]
  z-score: 0.971 (inactive)
[18]
  z-score: 0.184 (inactive)
[19]
  z-score: 1.37
[20]
  composite z-score: 0.298

## COc1ccc(CCNC(=O)[C@@]2(Sc3ccc(C)cc3)CC(=O)N(Cc3ccccc3)[C@@H]2c2ccc(CO)cc2I)cc1
[1]
  z-score: 1.78
[2]
  z-score: 0.648
[3]
  z-score: 1.14
[4]
  z-score: -0.46
[5]
  z-score: -1.78
[6]
  z-score: -2.05
[7]
  z-score: 1.17
[8]
  z-score: 0.0695 (inactive)
[9]
  z-score: -0.861
[10]
  z-score: -1.3
[11]
  z-score: 1.28 (inactive)
[12]
  z-score: 0.278
[13]
  z-score: -1.92 (inactive)
[14]
  z-score: -2.26 (inactive)
[15]
  composite z-score: 0.341 (inactive)
[16]
  z-score: 0.893 (inactive)
[17]
  z-score: 0.361 (inactive)
[18]
  z-score: -0.0855 (inactive)
[19]
  z-score: -1.5
[20]
  composite z-score: 0.0623

## C=CCNC(=O)[C@H]1[C@@H]2C(=O)O[C@@H](c3ccccc3)[C@@H](c3ccccc3)N2[C@@H](c2ccccc2OCCO)[C@]12C(=O)N(C(=O)OCCOC)c1ccc(C#CCCO)cc12
[1]
  z-score: 1.01
[2]
  z-score: 0.822
[3]
  z-score: 0.674
[4]
  z-score: -0.123
[5]
  z-score: -2.04
[6]
  z-score: -1.42
[7]
  z-score: 0.534
[8]
  z-score: 0.825 (inactive)
[9]
  z-score: -0.847
[10]
  z-score: -0.665
[11]
  z-score: 0.659 (inactive)
[12]
  z-score: -0.156
[13]
  z-score: 0.799 (inactive)
[14]
  z-score: 0.287 (inactive)
[15]
  composite z-score: -0.409 (inactive)
[16]
  z-score: 1.57 (inactive)
[17]
  z-score: 0.488 (inactive)
[18]
  z-score: 0.985 (inactive)
[19]
  z-score: -0.0311
[20]
  composite z-score: 0.355

## COc1ccc([Si](C)(C)[C@H]2[C@H](CCO)O[C@@]3(C(=O)N(Cc4ccc(N5C(=O)c6cccc7cccc5c67)cc4)c4ccccc43)[C@@H]2C)cc1
[1]
  z-score: 0.378
[2]
  z-score: -1.02
[3]
  z-score: 2.06
[4]
  z-score: -2.91
[5]
  z-score: -1.23
[6]
  z-score: -3.75
[7]
  z-score: 0.00974
[8]
  z-score: 1.68 (inactive)
[9]
  z-score: -1.07
[10]
  z-score: -1.6
[11]
  z-score: -2.51 (inactive)
[12]
  z-score: -1.26
[13]
  z-score: -0.433 (inactive)
[14]
  z-score: -2.4 (inactive)
[15]
  composite z-score: -0.344 (inactive)
[16]
  z-score: 2.48 (inactive)
[17]
  z-score: 2.3 (inactive)
[18]
  z-score: 1.4 (inactive)
[19]
  z-score: -4.55
[20]
  composite z-score: 0.0223

## C=CCC(OC(C)=O)[C@@H]1[C@@H](N(Cc2cccc3ccccc23)C(=O)c2cccc3ccccc23)c2cc(OCCCO)ccc2N1C(=O)Cc1ccc(OC)cc1 (stereo not given in full)
[1]
  z-score: 1.46
[2]
  z-score: 0.725
[3]
  z-score: 2.56
[4]
  z-score: 0.486
[5]
  z-score: 1.7
[6]
  z-score: -1.28
[7]
  z-score: 3.07
[8]
  z-score: 0.451 (inactive)
[9]
  z-score: 0.402
[10]
  z-score: 0.779
[11]
  z-score: -0.245 (inactive)
[12]
  z-score: 0.147
[13]
  z-score: -3 (inactive)
[14]
  z-score: 1.09 (inactive)
[15]
  composite z-score: 0.848 (inactive)
[16]
  z-score: -1.48 (inactive)
[17]
  z-score: 1.35 (inactive)
[18]
  z-score: 0.717 (inactive)
[19]
  z-score: 0.301
[20]
  composite z-score: 0.108

## CC(C)C(CO)N1C(=O)[C@@H]2[C@H]3C(=O)OCC=C[C@H]3OC23C=CCN(Cc2ccccc2)C(=O)[C@@H]13 (stereo not given in full)
[1]
  z-score: 1.61
[2]
  z-score: -0.769
[3]
  z-score: 0.651
[4]
  z-score: -0.384
[5]
  z-score: 0.33
[6]
  z-score: 0.0894
[7]
  z-score: 0.341
[8]
  z-score: 0.232 (inactive)
[9]
  z-score: 0.159
[10]
  z-score: 1.96
[11]
  z-score: -0.077 (inactive)
[12]
  z-score: 0.25
[13]
  z-score: -1.57 (inactive)
[14]
  z-score: 0.699 (inactive)
[15]
  composite z-score: -0.429 (inactive)
[16]
  z-score: -0.752 (inactive)
[17]
  z-score: 1.53 (inactive)
[18]
  z-score: 1.03 (inactive)
[19]
  z-score: 0.359
[20]
  composite z-score: 0.411

## Cc1ccc(N2C(=O)c3ccccc3[C@](C)(C(=O)NC3CC3)[C@@H]2c2ccc(CO)cc2)nc1
[1]
  z-score: 0.398
[2]
  z-score: 0.434
[3]
  z-score: 0.995
[4]
  z-score: 0.0786
[5]
  z-score: 0.47
[6]
  z-score: 0.442
[7]
  z-score: 0.587
[8]
  z-score: -0.73 (inactive)
[9]
  z-score: 0.36
[10]
  z-score: 0.259
[11]
  z-score: 1.1 (inactive)
[12]
  z-score: 0.403
[13]
  z-score: -1.76 (inactive)
[14]
  z-score: 1.55 (inactive)
[15]
  composite z-score: 0.0264 (inactive)
[16]
  z-score: -0.224 (inactive)
[17]
  z-score: 0.256 (inactive)
[18]
  z-score: 0.143 (inactive)
[19]
  z-score: 1.51
[20]
  composite z-score: 0.0253

## C[N+](C)(C)CCCC[C@@H]1NC(=O)[C@H]2C[C@@H](C(=O)NCCCCCN)[C@@H](c3cccc(OCCO)c3)N2C1=O
[1]
  z-score: 2.24
[2]
  z-score: -0.013
[3]
  z-score: 2.1
[4]
  z-score: -0.468
[5]
  z-score: -0.433
[6]
  z-score: -0.649
[7]
  z-score: 1.31
[8]
  z-score: 0.0454 (inactive)
[9]
  z-score: -0.773
[10]
  z-score: 0.0601
[11]
  z-score: -0.156 (inactive)
[12]
  z-score: -0.148
[13]
  z-score: -0.26 (inactive)
[14]
  z-score: 1.53 (inactive)
[15]
  composite z-score: -0.407 (inactive)
[16]
  z-score: -0.286 (inactive)
[17]
  z-score: 0.222 (inactive)
[18]
  z-score: -0.0647 (inactive)
[19]
  z-score: 0.729
[20]
  composite z-score: -0.163

## C=C(COC)C(=O)CC[C@@H](OC(=O)c1ccccc1-c1ccccc1C(=O)O)c1cccc(OCCO)c1
[1]
  z-score: -0.986
[2]
  z-score: 0.467
[3]
  z-score: 0.649
[4]
  z-score: -0.441
[5]
  z-score: -1.99
[6]
  z-score: -1.43
[7]
  z-score: 0.0537
[8]
  z-score: 0.469 (inactive)
[9]
  z-score: -0.0226
[10]
  z-score: 1.4
[11]
  z-score: 1.2 (inactive)
[12]
  z-score: 0.417
[13]
  z-score: -0.749 (inactive)
[14]
  z-score: 0.0335 (inactive)
[15]
  composite z-score: -0.733 (inactive)
[16]
  z-score: 0.291 (inactive)
[17]
  z-score: 1.16 (inactive)
[18]
  z-score: 0.755 (inactive)
[19]
  z-score: 0.458
[20]
  composite z-score: 0.109
